Compound activity (PubChem)
Pol eta inh-1: inhibitors of human DNA polymerase eta | Q9Y253 | recombinant Pol eta, fluorescent DNA replication assay | Potency, µM (titrated, usually from 114 µM), for inactives: at the top dose activity change, negative = inhibition, actives largely listed as inhibitors | hit rate 1.2% among 390,000; note: potency is the fitted concentration of half-maximal effect; % is set by controls: 0 for no effect and ±100 for the full control effect
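Fluorescent replication assay: 50 nM final substrate added after a 15 min room-temperature compound preincubation with 10 nM enzyme. Signal taken at 0 min and again at 10 min.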
PI5P4K alpha inh: inhibitors of human PI5P4K alpha; P48426; PI5P4Kalpha enzyme, ADP-Glo luminescence, 60 min; active compounds read low; max response, %; hit rate 1.2% among 330,000; AID 652105; active = max response of -50% or lower; inconclusive = between -30% and -50%; inactive = -30% or higher; note: value at the top dose of about 77 µM; % is set by controls: 0 for no effect and ±100 for the full control effect
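Single end-point luminescence (ADP-Glo) quantified ADP from PI5P4Kalpha turnover; ATP 5 microM final, 1 h at RT, 0.1% CHAPS and 0.28 mM EGTA in HEPES pH 7.4.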
Pol kappa inh-1: DNA polymerase kappa (human) inhibition; purified Pol kappa, fluorescent DNA synthesis assay, 10 min; hit rate 0.53% among 400,000; AID 588579; Potency, µM (doses to about 107 µM), without a hit: top-dose activity, negative = inhibition, most hits filed as inhibitors; note: potency is the fitted concentration of half-maximal effect; % is set by controls: 0 for no effect and ±100 for the full control effect
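10 nM Pol kappa was preincubated with compounds for 15 min at room temperature. Reaction started with 50 nM (final) substrate. Fluorescence read kinetically at 0 and 10 min.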
Pol beta inh: DNA polymerase beta (human) inhibition. P06746. Pol beta primer extension/strand displacement, fluorescence kinetic. Potency, µM (doses to about 114 µM), for inactives: at the highest dose activity change, negative = inhibition, hits mostly inhibitors. hit rate 1.3% among 340,000; note: potency is the fitted concentration of half-maximal effect; % is set by controls: 0 for no effect and ±100 for the full control effect
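Enzyme-only controls used 10 nM Pol beta; buffer lacking enzyme served as negative control. Compound preincubated 15 min, then 50 nM substrate added; 0 and 10 min reads at room temperature.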
FEN1 inhibitor: human FEN1 inhibition; hit rate 0.35% among 390,000; Potency, µM (top dose mostly 114 µM), for the others: at the highest dose activity change, negative = inhibition, most hits filed as inhibitors; Recombinant FEN1 flap cleavage, fluorescence, 15 min; AID 588795; P39748; note: potency is the fitted concentration of half-maximal effect; % is set by controls: 0 for no effect and ±100 for the full control effect; nearly all actives have a fitted effect of over 65% in size
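Steps: FEN1 (10 nM) dispensed; compound added by pin tool; 15 min at room temperature; substrate added to 50 nM final; reads at 0 min and 15 min; data normalized and fitted (four-parameter Hill).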
POLI inh: blocks human DNA polymerase iota activity. Q9UNA4. Pol iota fluorescent replication assay, 10 min. Potency, µM (doses to about 115 µM), without a hit: top-dose activity, negative = inhibition, hits mostly inhibitors. hit rate 1% among 390,000. AID 588590; note: potency is the fitted concentration of half-maximal effect
Target sequence (Q9UNA4 whole entry, looked up): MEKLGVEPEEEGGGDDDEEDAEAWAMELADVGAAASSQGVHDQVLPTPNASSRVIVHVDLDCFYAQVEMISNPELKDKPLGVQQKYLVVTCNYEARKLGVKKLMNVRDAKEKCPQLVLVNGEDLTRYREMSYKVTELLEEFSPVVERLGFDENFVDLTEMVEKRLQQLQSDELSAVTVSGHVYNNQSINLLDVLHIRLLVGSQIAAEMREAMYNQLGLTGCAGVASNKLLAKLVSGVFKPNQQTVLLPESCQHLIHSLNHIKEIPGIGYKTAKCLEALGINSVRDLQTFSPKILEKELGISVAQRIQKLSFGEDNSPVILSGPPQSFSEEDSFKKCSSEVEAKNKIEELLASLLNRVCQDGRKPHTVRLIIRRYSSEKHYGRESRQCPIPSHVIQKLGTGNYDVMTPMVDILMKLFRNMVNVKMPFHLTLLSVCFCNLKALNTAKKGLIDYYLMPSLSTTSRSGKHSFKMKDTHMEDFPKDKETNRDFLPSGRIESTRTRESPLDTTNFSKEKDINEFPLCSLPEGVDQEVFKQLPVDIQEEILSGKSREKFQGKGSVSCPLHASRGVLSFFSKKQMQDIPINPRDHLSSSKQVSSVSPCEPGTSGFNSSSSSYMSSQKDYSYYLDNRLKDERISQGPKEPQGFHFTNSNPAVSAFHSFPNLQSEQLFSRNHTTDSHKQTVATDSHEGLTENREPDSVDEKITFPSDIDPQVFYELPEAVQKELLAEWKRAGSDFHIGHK
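Pol iota at 10 nM preincubated 15 min with compounds at room temperature; reaction started with fluorescent substrate, 50 nM final. Fluorescence read kinetically at 0 and 10 min; buffer-only wells as negative control.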
PGK validate: blocks T. brucei phosphoglycerate kinase. shares compounds with Pol kappa inh-1. TbPGK coupled GAPDH assay, Kinase-Glo luminescence. Potency, µM (top dose mostly 57.5 µM), for the others: top-dose activity change, negative = inhibition, most hits filed as inhibitors. hit rate 79% among 500. AID 686980; note: potency is the fitted concentration of half-maximal effect; % is set by controls: 0 for no effect and ±100 for the full control effect; nearly all actives have a fitted effect of over 65% in size
Pol iota confirm: Human Pol iota inhibitor confirmatory assay. shares compounds with Pol kappa inh-1. Pol iota primer extension, TAMRA/BHQ fluorescence. hit rate 77% among 1,500. Potency, µM, usual class: inhibitors. AID 720496; note: potency is the fitted concentration of half-maximal effect
Pol kappa inh-2: confirmation of human DNA polymerase kappa inhibitors. Potency, µM, usual class: inhibitors. shares compounds with Pol eta inh-1. hit rate 76% among 920. purified Pol-kappa, fluorescent strand-displacement substrate; note: potency is the fitted concentration of half-maximal effect
Pol eta inh-2: confirmation of human DNA polymerase eta inhibitors; shares compounds with Pol eta inh-1; Pol eta primer extension, TAMRA/BHQ fluorescence, 10 min; Potency, µM, actives largely listed as inhibitors; hit rate 64% among 2,600; AID 720502; note: potency is the fitted concentration of half-maximal effect
ADP-Glo counter: ADP-Glo luciferase interference, PI5P4K counter-screen; shares compounds with PI5P4K alpha inh; ADP-Glo detection counter-screen, luciferase luminescence, no enzyme; 1,100 tested, under 10 active; Potency, µM (top dose mostly 76.9 µM), for the others: top-dose activity change, negative = inhibition, most hits filed as inhibitors
* hit, by the source's call; [ ] = remark or other dose. A selection: hits, their analogues and other compounds. The true share with any hit is near 2.8%. Unless noted, calls come from the whole dose curve; as a rule, active = well fitted curve in the direction sought with a large enough effect; inconclusive = small, poorly fitted or top-dose-only effect, or another doubt; inactive = no such curve, though single readings can be large; an effect the other way counts as inactive or inconclusive.

For CC1CCCC(C)N1C(=O)COC(=O)CNC(=O)c1ccccc1 (stereo unspecified) the results were Pol eta inh-1 -13%, PI5P4K alpha inh -4, Pol kappa inh-1 -12%, FEN1 inhibitor -6%, POLI inh 11% and ADP-Glo counter -1%.
For c1cc2c(cc1C1=NNC(=NC3CC3)SC1)OCCO2 the results were Pol eta inh-1 0%, PI5P4K alpha inh -51*, Pol kappa inh-1 -20%, Pol beta inh -10%, FEN1 inhibitor 14%, POLI inh inconclusive, PGK validate 9.2µM* and ADP-Glo counter inconclusive.
CCOc1ccc(NC(=O)Cn2cc(C(=O)c3ccccc3)c(=O)c3cc(OC)ccc32)cc1 was read as Pol eta inh-1 -12%, Pol kappa inh-1 -8%, Pol beta inh 4%, FEN1 inhibitor 0% and POLI inh 47%.
For CCOC(=O)CSc1nc(C2CC2)nc2ccccc12 the results were Pol eta inh-1 0%, Pol kappa inh-1 -14%[60.1 µM], Pol beta inh 9%, FEN1 inhibitor -10% and POLI inh -3%.
For COc1ccc(OC)c([N+](=O)[O-])c1C(N)=O the results were Pol eta inh-1 50µM*, PI5P4K alpha inh -65*, Pol kappa inh-1 inconclusive, Pol beta inh 6.3µM*, FEN1 inhibitor inconclusive, POLI inh 18µM*, Pol iota confirm 21*, Pol eta inh-2 30* and ADP-Glo counter -10%.
`Cc1ccc(S(=O)(=O)CCC(=O)Nc2sccc2C#N)cc1` gave Pol eta inh-1 -18%, PI5P4K alpha inh 2, Pol kappa inh-1 -3%, FEN1 inhibitor 9% and POLI inh 22%.
For Cc1csc(NC(=O)CSc2nc3[nH]ncc3c(=O)[nH]2)n1 the results were Pol eta inh-1 -17%, Pol kappa inh-1 -8%, Pol beta inh 10%, FEN1 inhibitor 13%, POLI inh 27% and ADP-Glo counter 2%.
For C#CCn1c(C2CC(=O)N(c3ccc(OC)cc3)C2)nc2ccccc21 (stereo unspecified) the results were Pol eta inh-1 3%, Pol kappa inh-1 2%, Pol beta inh 41%, FEN1 inhibitor -6% and POLI inh 6%.
`CC(=O)c1cnc2c(C(=O)O)cnn2c1C` gave Pol eta inh-1 -9%, Pol kappa inh-1 -5%, Pol beta inh 6%, FEN1 inhibitor 1% and POLI inh 1%.
`COC(=O)c1cccc(NC(=O)CC2C(=O)NCCN2C(=O)c2ccc(F)cc2F)c1` (stereo unspecified) gave Pol eta inh-1 -19%, PI5P4K alpha inh 0, Pol kappa inh-1 0%, Pol beta inh 17%, FEN1 inhibitor -1% and POLI inh 47%.
For Cc1c(CC(=O)O)c(=O)oc2c(C)c3occ(-c4ccc(Br)cc4)c3cc12 the results were Pol eta inh-1 inconclusive, PI5P4K alpha inh -51*, Pol kappa inh-1 -6%, Pol beta inh 22µM*, FEN1 inhibitor inconclusive, POLI inh 20%, Pol iota confirm 42*, Pol eta inh-2 76* and ADP-Glo counter -7%.
Screening CN(C)S(=O)(=O)c1ccc(Cl)c(NC(=O)COC(=O)/C=C/c2ccco2)c1 returned Pol eta inh-1 inconclusive, PI5P4K alpha inh -27, Pol kappa inh-1 -30%, Pol beta inh inconclusive, FEN1 inhibitor 1%, POLI inh inconclusive and Pol eta inh-2 inconclusive.
COc1ccc(S(=O)(=O)N2CCN(C(=O)C3COc4ccccc4O3)CC2)cc1 (stereo unspecified) was read as Pol eta inh-1 10µM*, PI5P4K alpha inh -74*, Pol kappa inh-1 28µM*, FEN1 inhibitor 50µM*, POLI inh 10µM*, Pol iota confirm 15*, Pol kappa inh-2 17*, Pol eta inh-2 24* and ADP-Glo counter 4%.
Cc1c(C)n(CCC(=O)O)c2ccccc12 was read as Pol eta inh-1 -7%, PI5P4K alpha inh 2, Pol kappa inh-1 -7%, Pol beta inh 0%, FEN1 inhibitor 16% and POLI inh 45%.
`Cn1cccc1C(=O)OCc1nc2ccccc2c(=O)[nH]1` gave Pol eta inh-1 20µM*, PI5P4K alpha inh -53*, Pol kappa inh-1 71µM*, FEN1 inhibitor -21%, POLI inh 18µM*, Pol iota confirm 47*, Pol eta inh-2 inconclusive and ADP-Glo counter -11%.
CCc1nnc(NC(=O)CSc2sc3c(O)cc(=O)[nH]c3c2C#N)s1 was read as Pol eta inh-1 3.5µM*, PI5P4K alpha inh -84*, Pol kappa inh-1 8.9µM*, Pol beta inh 0.56µM*, FEN1 inhibitor 4.5µM*, POLI inh 1.8µM*, Pol iota confirm 42*, Pol kappa inh-2 17*, Pol eta inh-2 30* and ADP-Glo counter 3%.
`O=C(COC(=O)C1CC2C=CC1C2)NCc1ccco1` (stereo unspecified) gave Pol eta inh-1 8.9µM*, PI5P4K alpha inh -74*, Pol kappa inh-1 40µM*, Pol beta inh 16µM*, FEN1 inhibitor -24%, POLI inh 14µM*, Pol iota confirm 42*, Pol eta inh-2 48* and ADP-Glo counter -1%.
CN(Cc1ccccc1)C(=O)c1csc([C@H]2C[C@H](O)[C@@H](CO)O2)n1 was read as PI5P4K alpha inh 0 and ADP-Glo counter -3%.
